# Measurements: PubChem BioAssay (Tox21)
# Several values for one entry are separate records, joined by “and”; a condition that tells them apart may be missing. Equal entries are not always repeated. Inconclusive results are not listed. Some compounds were tested as several samples or in several runs, with calls that do not always agree. Activity calls are given as the source filed them. The call rests on the fitted dose curve; in most records, active means well fitted inhibition curve with a large enough effect in the repeat runs; inconclusive means weak or mixed curves; inactive means no such curve, though single readings can be large or run the other way.
# Target: Cytochrome P450 2C19 (Homo sapiens) (UniProt P33261)
# Assay: Cytochrome P450 Family 2 Subfamily C Member 19 (CYP2C19) small molecule antagonists: luciferase reporter qHTS assay (AID 1671197); further: nearly all actives have a fitted effect of over 65% in size
# Conditions: P450-Glo CYP2C19 enzyme, luciferin luminescence, 1 h; series mostly up to 115 µM; activity change, negative = inhibition: at the top concentration
# Description: National Center for Advancing Translational Sciences [NCATS]
# U.S. Environmental Protection Agency [EPA]
# National Institutes of Environmental Health Sciences [NIEHS]
# National Toxicology Program [NTP]
# U.S. Food and Drug Administration [FDA]
# Cytochrome P450 (CYP) enzymes are membrane-bound hemeproteins that play a key role in metabolism of drugs and xenobiotics. Evaluation of the effect of chemicals on CYP isozymes is useful to minimize the adverse drug reactions and toxicities in drug development process. Tox21 chemicals were tested for their effect on CYP enzyme activities by using P450-Glo (TM) screening systems (Promega Corporation, Madison, WI). These systems provide a luminescent method containing proluciferin substrates and are converted to luciferin products by CYP isozymes. The luciferin products formed are detected with a luciferin detection reagent, and the amount of light produced is proportional to CYP activity. P450-Glo (TM) CYP2C19 screening system (Catalog. No. V9880) was used to detect the compounds that interfere in CYP2C19 activity. The positive control compound used for CYP2C19 assay is ketoconazole (Sigma-Aldrich, St. Louis, MO).
# Tox21 Assay Protocol Summary:
# Two ul of enzyme-substrate mix was dispensed into medium binding white/solid 1536-well plates (Greiner Bio-One North America Inc., Monroe, NC) using a BioRaptr Flying Reagent Dispenser (FRD, Beckman Coulter, Brea, CA). Compounds dissolved in DMSO and positive control (ketoconazole) were transferred to the assay plates at 23 nl using a Pintool station (Wako, San Diego, CA). The assay plates were incubated at room temperature for 10 min. Then 2 ul of NADPH regeneration solution was added to each well of the assay plates using an FRD and incubated at 37C for 1 h. The reaction was stopped by adding 4 ul of detection reagent using an FRD and after 20 min incubation at room temperature the luminescence signal was measured using a ViewLux plate reader (Perkin Elmer, Shelton, CT). Data were expressed as relative luminescence units.
# On the % scale 0 is the no-effect control and ±100 the full control effect; potency means the concentration at half of the fitted maximal effect.
# Chain of Cytochrome P450 2C19 (Homo sapiens) (P33261 whole entry, looked up): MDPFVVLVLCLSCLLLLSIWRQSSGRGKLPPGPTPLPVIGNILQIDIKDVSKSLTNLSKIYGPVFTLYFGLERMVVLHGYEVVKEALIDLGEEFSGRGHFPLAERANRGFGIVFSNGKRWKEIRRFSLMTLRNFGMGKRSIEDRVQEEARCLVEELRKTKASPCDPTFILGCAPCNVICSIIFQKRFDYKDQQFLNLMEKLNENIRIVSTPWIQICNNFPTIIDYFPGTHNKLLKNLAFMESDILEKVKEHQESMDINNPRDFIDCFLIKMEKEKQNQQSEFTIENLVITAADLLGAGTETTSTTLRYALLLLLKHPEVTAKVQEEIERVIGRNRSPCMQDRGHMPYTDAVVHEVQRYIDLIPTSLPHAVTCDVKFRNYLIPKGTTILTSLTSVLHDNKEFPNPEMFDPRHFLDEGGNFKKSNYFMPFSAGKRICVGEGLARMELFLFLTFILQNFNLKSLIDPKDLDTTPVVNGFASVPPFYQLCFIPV
SMILES,Potency,"activity change, negative = inhibition"
O=C(O)CCCC[C@@H]1SC[C@@H]2NC(=O)N[C@@H]21,inactive,
CCCCCCCCCCCCc1ccccc1,,10.3% (inactive)
CCCCCCCCCCCCOCCO,25.2 µM (active) and inactive,
C[Si](O[Si](C)(C)C)O[Si](C)(C)C,inactive,
C#CCN(C)Cc1ccccc1,,3.17% [at 52.9 µM] (inactive)
CCCCCCCCCC,inactive and 71 µM (active),
OCC(CO)(CBr)CBr,,3.99% (inactive)
CCCCCC(N)=O,inactive,
Cc1ccc(N(C)C)cc1,inactive and 50.2 µM (active),
O=C(O)c1ccccc1C(c1ccc(O)cc1)c1ccc(O)cc1,inactive,
Cc1occc(=O)c1O,71 µM (active) and inactive,
Oc1cccc2ccccc12,23 µM (active) and 39.9 µM (active),
O=C(O)c1cc(C(=O)O)cc(S(=O)(=O)O)c1,,14.4% (inactive)
O=S1(=O)CC=CC1,inactive,
CC(=O)c1ccccc1,41.4 µM (active) and inactive,
c1ccc(OCCOc2ccccc2)cc1,5.02 µM (active) and 5.03 µM (active),
CCC(O)OCCCOC (stereo not given),41 µM (active) and inactive,
CCCCC(CC)COC(=O)CCCCC(=O)OCC(CC)CCCC (stereo not given),70.6 µM (active),
O=S(=O)(O)c1ccc2ccccc2c1,inactive,
C=CCNC(N)=S,69.4 µM (active) and inactive,

SMILES,Potency,"activity change, negative = inhibition"
OCCOCCOCCO,inactive,
O=C(O)c1ccc2c(c1)C(=O)OC2=O,inactive,
CC(=O)Nc1cccc(O)c1,inactive,
CCc1cccc(C)c1N,68.8 µM (active) and 71 µM (active),
C=C(C)C(=O)Nc1ccc(Cl)c(Cl)c1,22.7 µM (active) and 31.6 µM (active),
Cc1cc(C)c(C)cc1C,inactive,
CCCCCCCCCCCCS,inactive,
O=[N+]([O-])c1ccc(/C=C/c2ccc([N+](=O)[O-])cc2S(=O)(=O)O)c(S(=O)(=O)O)c1,inactive,
O=C(Oc1ccccc1)c1ccccc1,,16.1% (inactive)
CC1CCC(C(C)C)C(O)C1 (stereo not given),70.3 µM (active) and inactive,
c1ccc2scnc2c1,inactive,
CC(=O)Nc1ccccc1,71.3 µM (active) and inactive,
CCCCCCOCCO,inactive,
COS(C)(=O)=O,inactive,
CCC(O)OC(O)CC (stereo not given),inactive,
CCCCCCCCCCCCCCO,inactive,
Fc1ccc(Br)cc1,71.7 µM (active) and inactive,
CC(C)c1ccc(S(=O)(=O)O)cc1,inactive,
COc1ccc(Cl)cc1C(=O)NCCc1ccc(S(=O)(=O)NC(=O)NC2CCCCC2)cc1,,1.1% [at 52.9 µM] (inactive)
Cc1ccc(S(N)(=O)=O)cc1,19.9 µM (active) and inactive,
